Data from PubChem BioAssay AID2401 (Southern Research Specialized Biocontainment Screening …, 2010).
In all, about 2,200 compounds went through this assay and about 530 (24%) were called active.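 The calls were made as follows: active = inhibition above a set limit at one or more concentrations of the dose series; inactive = inhibition under that limit at every dose.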 Not all results are given here. Entries with a potency or affinity are not part of this list.

Assay: S. Typhimurium nonspecific reporter signal inhibition – Salmonella Typhimurium, GFP fluorescence, counter-screen for PhoP regulon inhibitor project, dose response (AID 2401);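 also: S. typhimurium with Mg-insensitive nmpC-GFP reporter grown at 10 µM Mg2+; drop in reporter fluorescence reflects general culture growth inhibition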
Details: 4 h; series mostly up to 150 µM

Structure (SMILES)	outcome
Cc1nn(C)c(C)c1S(=O)(=O)N1CCC(C(=O)NC2CCCCC2)CC1	inactive
Oc1[nH]c(=S)sc1/C=C1\C(c2ccccc2)=Nc2ccccc21	inactive
C#CCn1c(=NC(=O)c2cc(Cl)sc2Cl)sc2cc(S(N)(=O)=O)ccc21	inactive
O=C(O)C1(P(=O)(c2ccccc2)c2ccccc2)CCC1	inactive
Cc1cc(C)c2c(=O)[nH]c(SCC(=O)Nc3ccc(N(C)C)cc3)nc2n1	inactive
CC(C)c1ccc(O)c(NC(=O)c2cncc(Br)c2)c1	inactive
Cc1cc2nn(-c3ccccc3)nc2cc1NC(=O)c1cccs1	inactive
Cc1ccc(/C=C2\SC(=S)N(Cc3ccccc3)C2=O)o1	inactive
O=C(Nc1ccsc1C(=O)NC1CCCCC1)c1ccccc1	inactive
CCOC(=O)c1c(NC(=O)COc2ncnc3ccccc23)sc(C)c1CC	inactive
CCOC(=O)CCCc1c[nH]c2ccccc12	inactive
O=C(c1ccccc1)c1coc2ccc(O)c(Cl)c12	inactive
CCCCN(C)C(=O)c1cn(C)c2ccc(S(=O)(=O)N(C)C)cc2c1=O	inactive
Cc1nc(CC(=O)c2ccc(O)cc2O)cs1	inactive
COC(=O)c1sccc1NC(=O)c1cccnc1	inactive
O=C(CSc1ccc(Cl)cc1)Nc1ccccc1N1CCN(C(=O)c2ccc(Cl)cc2)CC1	inactive
COc1ccc(-c2csc(Nc3cccnc3)n2)cc1	inactive
CC(=O)NC12CC3CC(C1)CC(C(=O)OCC(=O)c1ccc4c(c1)OCCO4)(C3)C2	inactive
COc1ccc(CC(=O)n2nc(-c3ccccc3)nc2NCc2ccco2)cc1	inactive
CC(C)(C)c1ccc(C2CC2C(=O)N/N=C\c2cc3ccccc3nc2Cl)cc1 (stereo unspecified)	inactive
COc1ccc2c(c1)nc(N)n2Cc1ccccc1	inactive
CCCn1c(N)nc2ccccc21	inactive
CCCCn1c(N)nc2ccccc21	inactive
CSc1nc2ccccc2n1Cc1cccc(F)c1	inactive
CCOC(=O)c1[nH]c2ccccc2c1NC(=O)NC1CCCCC1	inactive
O=C(OCC#CCSc1nnc(-c2cccc3ccccc23)o1)c1ccco1	inactive

Structure (SMILES)	outcome
Cc1ccc2nc(C(F)OC(F)(F)F)[nH]c2c1 (stereo unspecified)	inactive
O=C(CC1SC(=NCc2ccccc2)NC1=O)Nc1ccccc1 (stereo unspecified)	inactive
CC(=O)n1cc(/C=N/NC(=O)c2sc(C)nc2C)c2ccccc21	inactive
COc1ccc2ccccc2c1/C=N/NC(=O)c1sc(N)c(C#N)c1C	inactive
COc1ccc(OCCn2cc(/C=N/NC(=O)c3ccncc3)c3ccccc32)cc1	inactive
COc1ccc(NC(=O)c2ccc(OC)cc2)cc1	inactive
CC(=O)c1c(C)nc(-c2ccc(Cl)cc2)nc1N=CN(C)C	inactive
O=C1CN(C(=O)COC(=O)CCC(=O)c2ccc3c(c2)OCCO3)c2ccccc2N1	inactive
Cc1cccc(-n2c(N)cc(=O)[nH]c2=S)c1C	inactive
Oc1cccc2ccc[n+](CC(O)Cn3c4ccccc4c4ccccc43)c12 (stereo unspecified)	inactive
OCCN(CCO)CC(O)Cn1c2ccccc2c2ccccc21 (stereo unspecified)	inactive
Cc1cc(C)c(C#N)c(SCc2cn3ccccc3n2)n1	inactive
CCCCNC(=O)Oc1cccc(N2CCCC2=O)c1	inactive
COc1ccc(Cl)cc1C(=O)CSc1nc(N)cc(N)n1	inactive
COc1ccccc1N1CCN(C/C(O)=C(\C#N)c2nc(-c3ccccc3)cs2)CC1	inactive
Cc1nc(-c2ccccc2)cc(=O)[nH]1	inactive
CC(CCc1ccccc1)NC(=O)c1ccccc1 (stereo unspecified)	inactive
Cn1c(NCc2ccccc2O)nc2ccccc21	inactive
COCC(=O)N=Nc1c(O)[nH]c2ccccc12	inactive
C/C(=N\NC(=S)Nc1ccc(F)cc1)c1ccc2c(c1)OCCO2	inactive
Nc1nonc1C(=O)NCCN=Cc1cc(Cc2ccccc2)cc(Br)c1O	inactive
Nc1nonc1-n1nnc(C(=O)N/N=C/c2ccc(Br)cc2)c1CSC1=NCCS1	inactive
COc1cccc(C=NCCNC(=O)c2nonc2N)c1O	inactive
COC(=O)Cc1c(C)nc2nc(NCc3ccc(Cl)cc3)[nH]n2c1=O	inactive
CC(C)CNC(=S)NC1CCCC1	inactive
O=C(OCC(=O)c1ccccc1Cl)c1cnccn1	inactive

Structure (SMILES)	outcome
Cc1ccc(C(=O)C2COC(=O)C2)cc1 (stereo unspecified)	inactive
COc1ccc(S(=O)(=O)N2CCN(C(=O)c3c(C)nn(-c4ccccc4)c3Cl)CC2)cc1	inactive
COc1ccccc1CC(=O)N1CCN(c2ccccn2)CC1	inactive
COc1ccc(-n2c(C)cc(C(=O)Cn3nc(C(=O)O)c4ccccc4c3=O)c2C)cc1	inactive
O=C(CN1CCCCC1)Nc1cccc2c1OCO2	inactive
COc1ccccc1NS(=O)(=O)c1cc(NC(=S)Nc2cc(C)cc(C)c2)ccc1Cl	inactive
O=S(=O)(Nc1cc(Sc2cccc3cccnc23)c(O)c2ccccc12)c1ccc(F)cc1	inactive
COC(=O)c1ccc(Sc2ccccc2NS(=O)(=O)c2ccc(C)cc2)nc1	inactive
CN(CC(=O)NCc1cccc(F)c1)C(=O)c1ccco1	inactive
COCCCNc1ccnc2c(Cl)cccc12	inactive
O=C(c1ccco1)N1CCN(c2ncnc3c2[nH]c2ccccc23)CC1	inactive
CC(=O)Nc1cccc(-c2csc(Nc3cccc(C)n3)n2)c1	inactive
Cc1ccc(-n2c(C)cc(C3=NNC(=NC4CC4)SC3)c2C)cc1C	inactive
COc1ccc(NC(=O)c2sccc2SCC#N)cc1	inactive
CCOC(=O)CN1C(=O)C(C)(C)Oc2ccc(C(=O)Nc3ccccc3OC)cc21	inactive
C=CCSC1=Nc2sccc2C2=NC(=O)CN12	inactive
Cc1ccn2cc(CSc3ccccc3N)nc2c1	inactive
COc1cccc(N=Cc2c[nH][nH]c2=O)c1	inactive
CO/N=C\CC(=O)Nc1ccc(F)cc1	inactive
COc1ccccc1N1CCN(C(=O)CSc2nc3ccccc3o2)CC1	inactive
CCC(C)NC(=O)c1ccccc1NC(=O)C(C)N(c1ccccc1)S(C)(=O)=O (stereo unspecified)	inactive
FC(F)(F)COc1nc(OCC(F)(F)F)nc(N2CCN(c3ccccc3)CC2)n1	inactive
CC(=O)Nc1nc2nc(-c3ccccc3)cc(-c3ccccc3)n2n1	inactive
Cc1cccc(Sc2c([N+](=O)[O-])ncn2C)c1	inactive
